# Out of some 4,100 compounds screened, about 1,600 (39%) were called active. About 25% were inconclusive and are not listed. The call rests on the fitted dose curve; in most records, active means well fitted inhibition curve with a large enough effect; inconclusive means small, poorly fitted or top-dose-only effect; inactive means no such curve, though single readings can be large or run the other way. Some of the results follow.
# Assay: qHTS Validation assay for Inhibitors of Plasmodium falciparum Dd2 growth in vitro; further: nearly all actives have a fitted effect of over 70% in size
# Conditions: P. falciparum Dd2 in RBCs, SYBR Green growth, 72 h; series mostly up to 28.7 µM
# In short: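 P. falciparum Dd2-infected red blood cells (2.5% hematocrit, 0.3% parasitemia) grown 72 h at 37 °C under 5% O2 with compounds in a titration, 29 uM to 0.5 nM final. Growth read as SYBR Green-1 fluorescence after ~16 h lysis; artesunate 300 nM as positive control.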
# Potency means the concentration at half of the fitted maximal effect.
row,Structure (SMILES),Potency
1,Cc1ccc2nc(CCc3ccc(N)cc3)[nH]c2c1,inactive
2,COc1ccc(CNC(=O)Cn2c(SCC(=O)N(C)c3ccccc3)nc3ccccc32)cc1,inactive
3,O=C(CCCCn1c(=O)c2ccccc2n(CC(=O)Nc2ccccc2)c1=O)NCc1ccccc1Cl,inactive
4,O=c1nc2ccccn2c2ccc(S(=O)(=O)N3CCCCC3)cc12,inactive
5,CCC(C)NC(=O)c1ccccc1NC(=O)C1COc2ccccc2O1 (stereo not drawn),10.6 µM (active)
6,N=c1ccn(Cc2ccc(Cl)c(Cl)c2)cc1,6.68 µM (active)
7,CC(=O)C1=C(c2ccc(Cl)c(Cl)c2)N(C(C)=O)n2cnnc2S1,3.76 µM (active)
8,CC(C)CN1C(=O)c2cccn2CC1CNC(=O)c1ccccc1 (stereo not drawn),inactive
9,COc1ccc(-c2noc(-c3cccn3CC(=O)Nc3cccc(Cl)c3C)n2)cc1F,inactive
10,CCOC(=O)CCn1nc(-c2ccc(C)cc2)c2ccccc2c1=O,inactive
11,O=C(c1cccs1)N1CCCCCC1CN1CCCC1 (stereo not drawn),10.6 µM (active)
12,O=C1CCC2(CCCO2)CCN1Cc1ccccc1 (stereo not drawn),inactive
13,COc1ccc(NC(=O)c2c(C)oc3ccc(O)c(CN4CCN(Cc5ccccc5)CC4)c23)cc1,2.66 µM (active)
14,CCCCOCc1cc(CN2CCN(c3cccc(Cl)c3)CC2)c(O)c2ncccc12,6.68 µM (active)
15,CC1=C[C@@H](CNC(C)C)[C@H](C(C)C)C[C@H]1Cc1nnc(C(C)(C)C)o1,inactive
16,COc1ccc(-c2nnc(C[C@@H]3C[C@@H](C(C)C)[C@H](CN4CCC(O)CC4)C=C3C)o2)cc1,9.44 µM (active)
17,Nc1nc(C2CC(NC(=O)c3csc4c3CCCC4)C2)cc(=O)[nH]1 (stereo not drawn),inactive
18,Cc1nnc(SCC(=O)Nc2nccs2)o1,inactive
19,CCn1cc(C(=O)N2CCN(c3cc(Cl)ccc3C)CC2)c(=O)c2cc(S(=O)(=O)N3CCCCC3)ccc21,inactive
20,CNC(=O)[C@@H]1CN(Cc2cc(C(F)(F)F)ccc2Cl)C[C@H]1CO,inactive
21,COc1ccc(C)cc1N(C(=O)COc1cccc(F)c1)c1nc2ccccc2s1,5.96 µM (active)

row,Structure (SMILES),Potency
1,COc1ccccc1CN1COc2ccc3c(oc(=O)c4ccccc43)c2C1,2.11 µM (active)
2,CCCCNC(=O)c1onc(CSc2nc3ccccc3[nH]2)c1C(=O)NCCCC,5.31 µM (active)
3,COc1ccc(-n2c(-c3ccc(Br)cc3)c[n+]3c2CCc2ccccc2-3)cc1,4.22 µM (active)
4,CCC(=O)N1c2ccccc2CC1C(=O)NCCc1ccccc1OC (stereo not drawn),inactive
5,CCc1ccc(OCC(=O)N(Cc2ccc(C(C)C)cc2)C2CCS(=O)(=O)C2)cc1 (stereo not drawn),inactive
6,O=C1C2=C(Nc3ccccc3SC2c2c(F)cccc2Cl)c2ccccc21 (stereo not drawn),9.44 µM (active)
7,O=C1NC2(CCN(Cc3ccc(OC(F)(F)F)cc3)C2)OCc2ccccc21 (stereo not drawn),inactive
8,CCN(CC)CCNC(=O)C12CCCC=C1N(Cc1ccccc1)C(=O)CC2 (stereo not drawn),8.41 µM (active)
9,Cc1ccc(NC(=O)c2cc(C(=O)c3cc(Cl)ccc3O)cn(-c3ccc(C)cc3)c2=O)cc1,0.422 µM (active)
10,CCCCC(=O)Nc1nc(C)c(-c2csc(Nc3cc(OC)ccc3OC)n2)s1,9.44 µM (active)
11,O=C(CCn1c(=O)c2cccn2c2cccnc21)NCc1cccc(Br)c1,inactive
12,Cn1c2ccc(F)cc2c2nnc(SCCN3CCCCC3)nc21,15 µM (active)
13,Oc1cc(NCc2ccccc2)cc2cccnc12,2.99 µM (active)
14,COc1ccc(CCNC(=O)CCn2c(=O)c3ccccc3n(Cc3cc(C)ccc3C)c2=O)cc1OC,inactive
15,Cc1noc(C(C)N(C)C(=O)c2cc(COc3ccccc3F)[nH]n2)n1 (stereo not drawn),inactive
16,Cc1cc(=O)n(CC(=O)NCc2ccccc2Br)c(N(C)Cc2ccccc2)n1,inactive
17,CC(C)(C)c1cnc([C@@H]2COCCN2Cc2ccccc2O)[nH]1,13.7 µM (active)
18,CCc1cc(C(=O)OC)c(NC(=O)CN2CCN(C(=O)c3ccco3)CC2)s1,5.96 µM (active)
19,CC(=O)c1ccc(NC(=O)c2noc3c2CCC3)cc1,inactive
20,COCCN1Cc2ccc(NCC(C)C)nc2C(C)(C(=O)Nc2ccncc2)C1 (stereo not drawn),21.7 µM (active)
21,Cn1c(=S)[nH]c2sc3c(c2c1=O)CCC(C(C)(C)C)C3 (stereo not drawn),5.31 µM (active)

row,Structure (SMILES),Potency
1,CC(C)(C)Nc1nc(NC(C)(C)C)nc(-n2ccnc2)n1,4.73 µM (active)
2,CN(C)S(=O)(=O)N1CCCC(Cn2c(C3CC3)nc3cccnc32)C1 (stereo not drawn),inactive
3,Cc1oc2c(CN3CCCCC3)c(O)ccc2c(=O)c1-c1ccc(Cl)cc1,5.31 µM (active)
4,Cc1nc(CN2C(=O)OC3(CCN(C(=O)c4ccc(Oc5ccccc5)cc4)CC3)C2(C)c2ccccc2)cs1 (stereo not drawn),13.3 µM (active)
5,CC(=O)C1=C(c2ccc(Br)cc2)N(C(C)=O)n2c(nnc2C2CCCCC2)S1,2.99 µM (active)
6,CCCC(O)c1nc2ccccc2n1CCCCOc1ccc(OC)cc1 (stereo not drawn),15 µM (active)
7,O=[N+]([O-])c1ccc(S(=O)(=O)N2CCn3cccc3C2c2ccc(Br)cc2)cc1 (stereo not drawn),5.96 µM (active)
8,COc1cc(Nc2ncncc2-c2nc(-c3ccccc3)no2)cc(OC)c1OC,inactive
9,CCOC(=O)c1c(C)oc2c1C(=O)c1ccccc1C2=O,0.422 µM (active)
10,O=C(Nc1cccc(-c2nnc3n2CCCC3)c1)c1ccoc1,inactive
11,O=C1C(c2ccc(C(F)(F)F)cc2)=C(Nc2ccc(Cl)cc2)c2ccccc21,1.5 µM (active)
12,Cc1csc2nc(COc3ccc(NC(=O)c4ccccc4F)cc3)cc(=O)n12,inactive
13,O=C(NCc1ccco1)c1ccc2c(c1)N(Cc1ccc(F)cc1)C(=O)c1ccccc1S2(=O)=O,inactive
14,Cc1ccc(C2Cn3cnc(C(=O)N4CCC(C(=O)NCc5ccco5)CC4)c3CO2)cc1 (stereo not drawn),inactive
15,c1ccc(CCNc2nc(-c3ccccn3)nc3ccccc23)cc1,4.73 µM (active)
16,CCc1ccc(S(=O)(=O)N2CCC(n3cnnc3CC)CC2)cc1,inactive
17,CCc1nc2c(c(-c3ccc(Cl)cc3)n1)CCN(CC1CCCCC1)CC2,inactive
18,CC(NC(=O)Cn1c(-c2cccs2)cc2cc(F)ccc21)c1ccccc1 (stereo not drawn),2.66 µM (active)
19,O=C(NCCN1CCCCCC1)C1CCCN1S(=O)(=O)c1cccc2nsnc12 (stereo not drawn),inactive
20,O=C(CCc1nc2cccnc2n1Cc1ccccc1)NCc1cccc(Cl)c1,inactive
21,CN1CCN(c2ccc(-c3noc([C@@H]4CCCN4C4CCCCC4)n3)cn2)CC1,19.3 µM (active)

# From PubChem BioAssay AID1347416 (National Center for Advancing Translational Sciences (NCATS), 2020)
